Results on nine molecules are retold here after PubChem BioAssay.

Inconclusive results are not listed. The source made the active and inactive calls.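 The calls were made as follows, unless noted: active = RAM network inhibition above 8.4% in each of two replicates, 3 SD over the compound average; inconclusive = above 8.4% inhibition in only one replicate; inactive = 8.4% inhibition or less in each replicate.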

Assay [1] is described as follows: reducers of endogenous Her2 protein level, primary screen, SKBR3 breast tumor cells, AlphaScreen, ATP viability (AID 461;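 active = Her2 level under about 52% in both replicate screens, with viability over 70% of control, limit read from the data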;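 as to Her2 level: lower value means less Her2 protein in the cells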;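 as to viability: percent of carrier control wells set as 100% viability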). To be noted: 18-24 h, measured here: SKBR3 viability, ATP luminescence, at 10 µM. For orientation: In Alpha technology, singlet oxygen from a donor bead excites a nearby acceptor bead.
The target of assay [2] is Receptor tyrosine-protein kinase erbB-2 (Homo sapiens) (UniProt P04626). The description is as above. To be noted: 18-24 h, at 10 µM, stronger effect = lower value.
Sequence of Receptor tyrosine-protein kinase erbB-2 (Homo sapiens) (P04626 whole entry, looked up): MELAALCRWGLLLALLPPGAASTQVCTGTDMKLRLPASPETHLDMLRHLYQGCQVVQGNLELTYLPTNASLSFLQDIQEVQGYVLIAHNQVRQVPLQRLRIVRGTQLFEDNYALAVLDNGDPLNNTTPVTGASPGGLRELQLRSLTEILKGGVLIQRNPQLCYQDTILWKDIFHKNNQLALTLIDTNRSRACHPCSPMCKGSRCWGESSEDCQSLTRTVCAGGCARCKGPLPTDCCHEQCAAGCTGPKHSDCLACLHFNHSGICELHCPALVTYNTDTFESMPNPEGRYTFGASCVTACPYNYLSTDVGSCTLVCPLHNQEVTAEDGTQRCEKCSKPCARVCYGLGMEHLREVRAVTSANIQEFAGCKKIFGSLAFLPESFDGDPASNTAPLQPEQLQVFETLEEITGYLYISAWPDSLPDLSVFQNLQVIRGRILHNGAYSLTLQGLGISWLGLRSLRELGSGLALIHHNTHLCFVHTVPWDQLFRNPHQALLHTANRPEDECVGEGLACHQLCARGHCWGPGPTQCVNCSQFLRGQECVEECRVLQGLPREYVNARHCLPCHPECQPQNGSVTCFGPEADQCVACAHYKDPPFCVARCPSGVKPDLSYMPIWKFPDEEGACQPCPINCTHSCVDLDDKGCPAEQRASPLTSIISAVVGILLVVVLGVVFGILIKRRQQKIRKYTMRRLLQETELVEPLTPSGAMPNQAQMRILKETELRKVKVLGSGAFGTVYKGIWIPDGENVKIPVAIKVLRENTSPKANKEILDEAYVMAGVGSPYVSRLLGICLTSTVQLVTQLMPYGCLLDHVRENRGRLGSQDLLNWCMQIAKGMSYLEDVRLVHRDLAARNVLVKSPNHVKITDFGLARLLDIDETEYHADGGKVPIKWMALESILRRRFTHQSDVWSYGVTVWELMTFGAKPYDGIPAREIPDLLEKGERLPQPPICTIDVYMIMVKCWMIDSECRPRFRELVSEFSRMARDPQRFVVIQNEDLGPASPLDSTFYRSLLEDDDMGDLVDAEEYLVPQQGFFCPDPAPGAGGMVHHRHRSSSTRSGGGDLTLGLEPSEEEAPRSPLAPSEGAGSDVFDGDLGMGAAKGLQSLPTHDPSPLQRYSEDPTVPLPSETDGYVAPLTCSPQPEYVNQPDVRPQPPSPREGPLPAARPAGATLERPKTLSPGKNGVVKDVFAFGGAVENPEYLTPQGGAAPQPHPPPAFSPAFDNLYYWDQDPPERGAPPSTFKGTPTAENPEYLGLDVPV
Assay [3] in a line: SK-BR-3 cell growth inhibitors, pilot screen, 24 h, human (AID 572;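 active = viability at or below 10% of carrier control in both of two separate runs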;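 also: compound exposure lasted between 18 and 24 h rather than exactly 24 h; 100% = carrier-treated control wells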). Particulars: SK-BR-3 viability, CellTiter-Glo luminescence, at 10 µM, stronger effect = lower value.
Assay [4] is described as follows: HUVEC growth inhibition – cell-based, human, primary screen (AID 575;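 active = viability at or below 30% in both replicate assays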;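 also: 100% = median of untreated cell wells with 0.1% DMSO on each plate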). Particulars: HUVEC proliferation, CellTiter-Glo luminescence, 72 h; at 10 µM; stronger effect = lower value. (In general: ATP-based viability assays read luminescence as a measure of living cells.)
The nature of assay [5]: growth inhibitors of H69AR lung tumor, primary screen, human, duplicate replicates (AID 580;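 active = viability at or under a set limit in both replicates, limit being median viability minus 3 SD, cut at about 48% in these data, passing the limit was not always enough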;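 also: 100% = mean luminescence of untreated wells and 0% = no signal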). Particulars: H69AR lung tumor cells viability, ATP luminescence, 72 h; at 10 µM; stronger effect = lower value.
Assay [6] is described as follows: reversal of MRP1-mediated doxorubicin resistance, pilot screen, H69AR cells, doxorubicin co-treatment (AID 601;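 active = viability loss from added drug above about 55%, and viability with drug at most 40%, in both replicates, limit read from the data, passing the limit was not always enough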). To be noted: CellTiter-Glo, 72 h, at 10 µM; for differential viability (reversal): stronger effect = higher value.
A short description of assay [7]: 384-well plate pilot, post-Golgi transport modulator project, inhibition of yeast transport mutant growth (AID 636; in the data active = inhibition above about 31%). To be noted: absorbance 615 nm, about 18 h, stronger effect = higher value.
Assay [8] in a line: growth suppression of yeast trafficking mutant, preliminary HTS, modulators of trafficking downstream of Golgi apparatus project, 1536-format plate, OD 615 nm (AID 637; in the data active = inhibition above about 30%). Particulars: yeast transport mutant growth, absorbance 615 nm, 18 h; stronger effect = higher value.
A short description of assay [9]: OD615 S. cerevisiae growth inhibition, permissive medium, pilot counter-assay, permissive growth control for S. cerevisiae lifespan shortening project (AID 705;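 active = growth inhibition above 25% in both replicates, a cutoff set 3 SD above the mean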). Particulars: OD615, 24 h, at 10 µM, stronger effect = higher value.
Assay [10] can be described thus: Restrictive medium S. cerevisiae growth inhibition, OD615, pilot screen of yeast lifespan reduction project, restrictive growth control (AID 706;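 active = growth inhibition above a set limit, 3 SD over mean compound inhibition, in both replicates, cut at about 43% in these data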;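 also: modified DeaD lifespan yeast strain shifted to restrictive glucose medium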). To be noted: OD615, 48 h, at 10 µM, stronger effect = higher value.
Assay [11] in a line: viability gain of MRP-1-high H69AR cells under doxorubicin, pilot screen, MRP-1 activator project, CellTiter-Glo, duplicate (AID 807;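 active = viability increase at or above a cutoff of the median across tested compounds plus 3 SD, cut at about 8.5% in these data, passing the limit was not always enough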;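 also: compound pretreatment 18-22 h then 72 h combined with doxorubicin; 0% = doxorubicin alone and 100% = vehicle without doxorubicin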). To be noted: H69AR viability with doxorubicin, CellTiter-Glo luminescence; at 10 µM; stronger effect = higher value.
The nature of assay [12]: growth suppression of beta-catenin knockout HCT116, pilot screen, human colon tumor cells (AID 823;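 active = cell viability at or below a set limit in both duplicate runs, the limit being the all-compound median minus 4 SD, cut at about 23% in these data, passing the limit was not always enough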;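 also: 0% = wells killed by 20 µM Hyamine and 100% = untreated DMSO cell wells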). To be noted: CellTiter-Glo, 60 h, at 10 µM, stronger effect = lower value.
Assay [13] can be described thus: growth suppression of PTEN-deleted HCT116, pilot screen, cell-based, HCT116 clonal line, CellTiter-Glo (AID 824;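 active = viability at or below 27.92% in each of two runs, the all-compound median minus 4 SD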;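 also: 0% = 20 µM Hyamine control and 100% = vehicle cell control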). To be noted: 60 h, at 10 µM, stronger effect = lower value.
Assay [14] is described as follows: inhibitors of the yeast RAM network, pilot screen, dse1pr::URA3 reporter, 5-FOA selection (AID 869;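 active = inhibition over a set limit, the all-compound mean plus 3 SD, in both replicate runs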;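 also: 0% = DMSO wells with no growth and 100% = 10 µM 1-NA-PP1 with full growth; RAM network block rescues cells from 5-FOA so hits raise OD615 growth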). Particulars: S. cerevisiae dse1pr::URA3 5-FOA growth, OD615, 2 d; at 10 µM; stronger effect = higher value; strain carries analog-sensitive mutant Cbk1 kinase.
Assay [15] can be described thus: RAM signaling pathway blockade in yeast – S. cerevisiae, Pdr1DBD-CYC8 efflux-inhibited sensitized strain, primary screen (AID 1298).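 Also: 0% = DMSO untreated cells without growth and 100% = 10 µM 1-NA-PP1 full growth; higher means more yeast growth rescued from 5-FOA killing.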 To be noted: S. cerevisiae cbk1-as DSE1-URA3 strain, 5-FOA growth OD615, 2 d; at 50 µM; stronger effect = higher value.
The mark [16] stands for this setting: H69AR cells + 2 uM doxorubicin, measured here: viability with 2 uM doxorubicin, stronger effect = lower value.
The mark [17] stands for this setting: H69AR cells, compound alone cytotoxicity.

Take `Cc1ccc(-n2nc(C)c3cc(C(=O)O)sc32)cc1`: the viability in assay [1] is 97%; in assay [3], 97% (inactive); in assay [4] it was 70.7% (inactive); in assay [5], 87.2% (inactive); in assay [6] (setting [16]), 86.8%; in assay [6] (setting [17]) it was 87.2%. In addition, the viability in [12] is 93.1% (inactive); in assay [13], 94.9% (inactive). In addition, the Her2 level in [2] is 95.5% (inactive). The differential viability (reversal) in assay [6] (H69AR cells + 2 uM doxorubicin) was 0.315% (inactive). Besides, the inhibition was -2.31% (inactive) in [7], -2% (inactive) in [8] and 2.74% (inactive) in assay [14]. In addition, the growth inhibition is 16% (inactive) in assay [9] and 21.7% (inactive) in [10]. In addition, in [11], the viability increase was -2.19% (inactive). Further, the RAM network inhibition in [15] was -1.34% (inactive).

Regarding `CCCCN(C(=O)c1ccc(Cl)cc1)C1CC2CCC(C1)N2C` (stereo not drawn), the viability is 87.5% in assay [1]; 87.5% (inactive) in assay [3]; 78.2% (inactive) in assay [4]; 85.1% (inactive) in assay [5]; 81.2% in assay [6] (setting [16]); 85.1% in [6] (setting [17]). In addition, the viability is 85.3% (inactive) in assay [12] and 89.3% (inactive) in assay [13]. The Her2 level in assay [2] is 120% (inactive). In addition, the differential viability (reversal) in [6] (H69AR cells + 2 uM doxorubicin) was 3.96% (inactive). Besides, the figures for the inhibition in assay [7], in assay [8] and in assay [14] were -5.6% (inactive), -4% (inactive) and 1.62% (inactive), respectively. Further, the values for the growth inhibition in assay [9] and in assay [10] were -9.97% (inactive) and 1.71% (inactive), respectively. Besides, the viability increase in [11] was -2.41% (inactive). Moreover, in assay [15], the RAM network inhibition was -0.05% (inactive).

Regarding `CC(C)c1nnc(NC(=O)Cc2cccs2)s1`, the viability in assay [1] is 106%; in [3], 106% (inactive); in assay [4], 106% (inactive); in assay [5], 96.7% (inactive); in [6] (setting [16]) it was 90.6%; in [6] (setting [17]) it was 96.7%. For the same molecule, the viability in assay [12] is 99.5% (inactive); in [13], 94.8% (inactive). Besides, the Her2 level in assay [2] was 92% (inactive). Also, in assay [6] (H69AR cells + 2 uM doxorubicin), the differential viability (reversal) is 6.08% (inactive). In addition, the results for the inhibition in assay [7], in assay [8] and in assay [14] were -2.53% (inactive), 1.48% (inactive) and 2.64% (inactive), respectively. For the same molecule, the growth inhibition in assay [9] was -2.5% (inactive); in assay [10], -0.8% (inactive). In assay [11], the viability increase was -0.07% (inactive). Moreover, in assay [15], the RAM network inhibition is 0.83% (inactive).

Take `CC(C(=O)N1CC2(C)CC1CC(C)(C)C2)N1C(=O)c2ccccc2C1=O` (stereo not drawn): the viability in assay [1] is 84%; in [3], 84% (inactive); in [4] it was 101% (inactive); in [5], 98.1% (inactive); in assay [6] (setting [16]) it was 81.3%; in assay [6] (setting [17]), 98.1%. Moreover, the figures for the viability in [12] and in assay [13] were 82.1% (inactive) and 83.5% (inactive), respectively. Moreover, the Her2 level in assay [2] is 101% (inactive). Besides, the differential viability (reversal) in [6] (H69AR cells + 2 uM doxorubicin) was 16.8% (inactive). The values for the inhibition in assay [7], in [8] and in assay [14] were -7.07% (inactive), 0.32% (inactive) and 0.545% (inactive), respectively. Also, the growth inhibition in [9] is -13.3% (inactive); in assay [10] it was -0.265% (inactive). For the same molecule, in assay [11], the viability increase was -3.98% (inactive). Moreover, the RAM network inhibition in [15] is 4.35% (inactive).

As to `CC1CCc2nn(CC(=O)NCCN3CCCCC3C)cc2C1` (stereo not drawn), the viability was 85% in assay [1]; 85% (inactive) in assay [3]; 103% (inactive) in assay [4]; 90% (inactive) in assay [5]; 92.6% in [6] (setting [16]); 90% in assay [6] (setting [17]). Moreover, the results for the viability in assay [12] and in assay [13] were 101% (inactive) and 98.5% (inactive), respectively. Besides, the Her2 level in assay [2] was 104% (inactive). In assay [6] (H69AR cells + 2 uM doxorubicin), the differential viability (reversal) is -2.58% (inactive). The inhibition in [7] was -2.18% (inactive); in assay [8] it was 0.83% (inactive); in [14], 2.96% (inactive). Further, the results for the growth inhibition in [9] and in [10] were 0.05% (inactive) and -11% (inactive), respectively. For the same molecule, in assay [11], the viability increase is -1.56% (inactive). The RAM network inhibition in [15] is 1.89% (inactive).

For `CCN(CC)CCNC(=O)c1ccc(CS(=O)(=O)c2ccc(Br)cc2)o1`, the viability is 92.5% in assay [1]; 92.5% (inactive) in assay [3]; 100% (inactive) in assay [4]; 95.9% (inactive) in assay [5]; 90.1% in [6] (setting [16]); 95.9% in assay [6] (setting [17]). Also, the viability in assay [12] was 97.1% (inactive); in [13] it was 96.5% (inactive). For the same molecule, in assay [2], the Her2 level was 110% (inactive). Besides, the differential viability (reversal) in assay [6] (H69AR cells + 2 uM doxorubicin) was 5.79% (inactive). Besides, the inhibition was -0.26% (inactive) in assay [7], 0.17% (inactive) in assay [8] and 0.92% (inactive) in assay [14]. Further, the growth inhibition is -12.3% (inactive) in assay [9] and -17.7% (inactive) in [10]. Besides, the viability increase in [11] was -2.1% (inactive). For the same molecule, the RAM network inhibition in assay [15] is 0.74% (inactive).

Take `COc1ccccc1N1C(=O)CCC1(C#N)c1ccccc1` (stereo not drawn): the viability in [1] was 97%; in assay [3] it was 97% (inactive); in assay [4], 104% (inactive); in [5], 117% (inactive); in [6] (setting [16]), 96.9%; in assay [6] (setting [17]) it was 117%. Further, the values for the viability in assay [12] and in [13] were 108% (inactive) and 99.7% (inactive), respectively. In assay [2], the Her2 level was 102% (inactive). Further, the differential viability (reversal) in [6] (H69AR cells + 2 uM doxorubicin) is 20.5% (inactive). Also, the inhibition in assay [7] is 0.68% (inactive); in assay [8], -3.49% (inactive); in [14], 1.52% (inactive). Further, the growth inhibition in [9] is -7.28% (inactive); in assay [10] it was 0.615% (inactive). In addition, the viability increase in assay [11] was -1.56% (inactive). The RAM network inhibition in assay [15] was 2.81% (inactive).

Turning to `COc1cccc(-c2nc(CS(=O)(=O)CC(=O)N3CCc4ccccc4C3)c(C)o2)c1`, the viability in assay [1] was 93.5%; in [3], 93.5% (inactive); in assay [4], 93.3% (inactive); in [5], 89.1% (inactive); in assay [6] (setting [16]) it was 83.1%; in assay [6] (setting [17]), 89.1%. The values for the viability in [12] and in assay [13] were 75.5% (inactive) and 73.7% (inactive), respectively. Also, the Her2 level in assay [2] is 86.5% (inactive). The differential viability (reversal) in [6] (H69AR cells + 2 uM doxorubicin) is 6% (inactive). In addition, the values for the inhibition in assay [7], in assay [8] and in assay [14] were -0.67% (inactive), 0.98% (inactive) and 1.68% (inactive), respectively. The growth inhibition in [9] was 2.52% (inactive); in [10] it was 8.9% (inactive). Besides, the viability increase in assay [11] is -2.85% (inactive). Also, the RAM network inhibition in [15] was 6.29% (inactive).

In the case of `O=C(Nc1cnn(Cc2ccc(Cl)cc2Cl)c1)c1noc2c1CCCC2`, the viability in assay [1] was 94.5%; in assay [3], 94.5% (inactive); in [4], 71.8% (inactive); in assay [5], 88.2% (inactive); in [6] (setting [16]), 85.6%; in assay [6] (setting [17]) it was 88.2%. In addition, the viability in assay [12] is 94.7% (inactive); in assay [13], 82.7% (inactive). The Her2 level in assay [2] was 91.5% (inactive). The differential viability (reversal) in assay [6] (H69AR cells + 2 uM doxorubicin) was 2.57% (inactive). Besides, the inhibition in [7] was -0.13% (inactive); in assay [8], -3.17% (inactive); in assay [14] it was 0.895% (inactive). Moreover, the figures for the growth inhibition in assay [9] and in assay [10] were 2.94% (inactive) and -1.65% (inactive), respectively. In addition, the viability increase in assay [11] is -0.32% (inactive). In assay [15], the RAM network inhibition was 4.07% (inactive).

By viability is commonly meant a read-out of living cells in per cent, often relative to untreated cells. The term inhibition denotes the change of the read-out against control, counted positive when it falls.
